Reference: PubChem BioAssay (NCATS)
Results filed as inconclusive are left out. Activity calls are given as the source filed them. The call rests on the fitted dose curve; in most records, active means well fitted inhibition curve with a large enough effect; inconclusive means small, poorly fitted or top-dose-only effect; inactive means flat fitted curve, though single readings scatter.

Assays:
HEK293 = test: Cytotoxic Profiling of Annotated Libraries Using Quantitative High-Throughput Screening (AID 1296008); details: Five cell lines viability, CellTiter-Glo ATP luminescence, 48-72 h; max response: hits give low values
Procedure, shortened: (§1)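 Cytotoxicity was measured as CellTiter-Glo ATP luminescence, read after 10 min at room temperature. Compound treatment of the cells lasted 48 or 72 hr at 37 degrees Celsius in a qHTS format.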

HaCat [1] = test: as above; details: Five cell lines viability, CellTiter-Glo ATP luminescence, 48-72 h; max response: hits give low values
Procedure, shortened: as §1

NIH3T3 = test: as above; details: Five cell lines viability, CellTiter-Glo ATP luminescence, 48-72 h; max response: hits give low values
Procedure, shortened: as §1

HACAT [2] = test: qHTS assay to identify novel small-molecules to repurpose for Merkel cell carcinoma treatment (AID 1296009); details: MCC and control cell lines, CellTiter-Glo viability, 72 h; at 44.8 µM (top of the series) unless noted
Procedure, shortened: (§2)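 Cell viability, measured as CellTiter-Glo luminescence, was normalized between DMSO and no-cell wells. The cells had been exposed to 8- or 11-point compound dilutions for 72 hr at 37 degree celsius.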

HEK293T = test: as above; details: MCC and control cell lines, CellTiter-Glo viability, 72 h; at 44.8 µM (top of the series) unless noted
Procedure, shortened: as §2

MCC-13 = test: as above; details: MCC and control cell lines, CellTiter-Glo viability, 72 h; series mostly up to 46 µM
Procedure, shortened: as §2

MCC-26 = test: as above; details: MCC and control cell lines, CellTiter-Glo viability, 72 h; series mostly up to 46 µM
Procedure, shortened: as §2

MKL-1 = test: as above; details: MCC and control cell lines, CellTiter-Glo viability, 72 h; series mostly up to 46 µM
Procedure, shortened: as §2

MKL-2 = test: as above; details: MCC and control cell lines, CellTiter-Glo viability, 72 h; series mostly up to 46 µM
Procedure, shortened: as §2

KB-3-1 = test: Cytotoxic Profiling of Annotated Libraries Using Quantitative High-Throughput Screening (AID 1296008); details: Five cell lines viability, CellTiter-Glo ATP luminescence, 48-72 h; max response: hits give low values
Procedure, shortened: as §1
Further: nearly all actives have a fitted effect of over 60% in size.
On the % scale 0 is the no-effect control and ±100 the full control effect.

CCCC(=O)Nc1ccc(O)c(C(C)=O)c1
inactive: outcome (HEK293) | outcome (HaCat [1]) | max response (NIH3T3) 3.73% | outcome (HACAT [2]) | outcome (HEK293T) | Potency (MCC-13) | Potency (MCC-26) | Potency (MKL-1) | Potency (MKL-2)

Cc1ccc(-c2ccccc2C#N)cc1
inactive: outcome (HEK293) | outcome (HaCat [1]) | max response (NIH3T3) 3.01% | outcome (HACAT [2]) | outcome (HEK293T) | Potency (MCC-13) | Potency (MCC-26) | Potency (MKL-1) | Potency (MKL-2)

O=C(C1CCCCC1)N1CC(=O)N2CCCc3ccccc3C2C1 (stereo not drawn)
inactive: outcome (HEK293) | outcome (HaCat [1]) | outcome (NIH3T3) | outcome (HACAT [2]) | outcome (HEK293T) | Potency (MCC-13) | Potency (MCC-26) | Potency (MKL-1) | Potency (MKL-2)

C[N+](C)(CCOc1ccccc1)Cc1cccs1
inactive: max response (HEK293) -16.4% | max response (HaCat [1]) 2.51% | max response (KB-3-1) -7.87% | max response (NIH3T3) -2.33% | Potency (MCC-13) | Potency (MKL-1) | Potency (MKL-2)

C[C@H]1C[C@@H]2[C@H]([C@@H](O)C[C@@]3(C)[C@H]2CC[C@]3(O)C(=O)CO)[C@@]2(C)C=CC(=O)C=C12
inactive: outcome (HEK293) | outcome (HaCat [1]) | max response (NIH3T3) 0.285% | outcome (HACAT [2]) | outcome (HEK293T) | Potency (MCC-13) | Potency (MCC-26) | Potency (MKL-1) | Potency (MKL-2)

CC(C)(C)c1nnc(NS(=O)(=O)c2ccccc2)s1
inactive: outcome (HEK293) | outcome (HaCat [1]) | max response (NIH3T3) 1.08% | outcome (HACAT [2]) | outcome (HEK293T) | Potency (MCC-13) | Potency (MCC-26) | Potency (MKL-1) | Potency (MKL-2)

COC(=O)/C=C\C(=O)OC
inactive: outcome (HEK293) | outcome (HaCat [1]) | outcome (NIH3T3) | outcome (HACAT [2]) | outcome (HEK293T) | Potency (MCC-13) | Potency (MCC-26) | Potency (MKL-1) | Potency (MKL-2)

COc1ccc(/C(C)=C/C(=O)O)c(OC)c1
inactive: outcome (HEK293) | outcome (HaCat [1]) | outcome (NIH3T3) | outcome (HACAT [2]) | outcome (HEK293T) | Potency (MCC-13) | Potency (MCC-26) | Potency (MKL-1) | Potency (MKL-2)

OC1(c2ccc(Cl)cc2)CCNCC1
inactive: outcome (HEK293) | outcome (HaCat [1]) | max response (NIH3T3) -2.06% | outcome (HACAT [2]) | outcome (HEK293T) | Potency (MCC-13) | Potency (MCC-26) | Potency (MKL-1) | Potency (MKL-2)

CC(=O)c1ccc(O)c(C(N)=O)c1
inactive: outcome (HEK293) | outcome (HaCat [1]) | outcome (NIH3T3) | outcome (HACAT [2]) | outcome (HEK293T) | Potency (MCC-13) | Potency (MCC-26) | Potency (MKL-1) | Potency (MKL-2)

C[C@H]1NCc2cc(-c3ccc4c(=O)c(C(=O)O)cn(C5CC5)c4c3OC(F)F)ccc21
inactive: max response (HEK293) -17.6% | max response (HaCat [1]) -3.8% | max response (KB-3-1) -9.83% | max response (NIH3T3) 3.52% | Potency (MCC-13) | Potency (MKL-1) | Potency (MKL-2)

COc1ccc(CCC(C)=O)cc1
inactive: outcome (HEK293) | outcome (HaCat [1]) | outcome (NIH3T3) | outcome (HACAT [2]) | outcome (HEK293T) | Potency (MCC-13) | Potency (MCC-26) | Potency (MKL-1) | Potency (MKL-2)

COC(=O)c1cc(Cl)ccc1OC
inactive: outcome (HEK293) | outcome (HaCat [1]) | outcome (NIH3T3) | outcome (HACAT [2]) | outcome (HEK293T) | Potency (MCC-13) | Potency (MCC-26) | Potency (MKL-1) | Potency (MKL-2)

CC1(C)OC(=O)Nc2ccc(Br)cc21
inactive: outcome (HEK293) | outcome (HaCat [1]) | max response (NIH3T3) 3.48% | outcome (HACAT [2]) | outcome (HEK293T) | Potency (MCC-13) | Potency (MCC-26) | Potency (MKL-1) | Potency (MKL-2)

O=[N+]([O-])c1nccn1CO[C@@H](CO)[C@H](O)CO
inactive: max response (HEK293) 4% | outcome (HaCat [1]) | max response (KB-3-1) 2.05% | outcome (HACAT [2]) | Potency (MCC-13) | Potency (MCC-26) | Potency (MKL-1) | Potency (MKL-2)

Cc1ccc2ccc(Cl)cc2n1
inactive: outcome (HEK293) | outcome (HaCat [1]) | max response (NIH3T3) 3.19% | outcome (HACAT [2]) | outcome (HEK293T) | Potency (MCC-13) | Potency (MCC-26) | Potency (MKL-1) | Potency (MKL-2)

Cc1ccc(C(C)OC(=O)C2(C)CCC(C(=O)O)C2(C)C)cc1 (stereo not drawn)
inactive: outcome (HEK293) | outcome (HaCat [1]) | outcome (NIH3T3) | outcome (HACAT [2]) | outcome (HEK293T) | Potency (MCC-13) | Potency (MCC-26) | Potency (MKL-1) | Potency (MKL-2)

O=C(O)CCCC[P+](c1ccccc1)(c1ccccc1)c1ccccc1
inactive: outcome (HEK293) | outcome (HaCat [1]) | max response (NIH3T3) 3.89% | outcome (HACAT [2]) | outcome (HEK293T) | Potency (MCC-13) | Potency (MCC-26) | Potency (MKL-1) | Potency (MKL-2)

CC(C)NC(=O)c1ccc(C=O)cc1
inactive: outcome (HEK293) | outcome (HaCat [1]) | max response (NIH3T3) 3.81% | outcome (HACAT [2]) | outcome (HEK293T) | Potency (MCC-13) | Potency (MCC-26) | Potency (MKL-1) | Potency (MKL-2)

Cc1ccc(C(=O)Oc2ccc(C(O)CNC(C)(C)C)cc2OC(=O)c2ccc(C)cc2)cc1 (stereo not drawn)
inactive: max response (HEK293) 1.15% | outcome (HaCat [1]) | outcome (NIH3T3) | outcome (HACAT [2]) | Potency (MCC-13) | Potency (MCC-26)

Nc1c(I)cc(I)c(C(=O)N(CCC(=O)O)c2ccccc2)c1I
inactive: max response (HEK293) -0.316% | outcome (HaCat [1]) | max response (NIH3T3) 0.521% | outcome (HACAT [2]) | Potency (MCC-13) | Potency (MCC-26) | Potency (MKL-1) | Potency (MKL-2)

Cc1cnc(NS(=O)(=O)c2ccc(N)cc2)nc1
inactive: max response (HEK293) -11.8% | outcome (HaCat [1]) | max response (NIH3T3) 2.98% | outcome (HACAT [2]) | Potency (MCC-13) | Potency (MCC-26) | Potency (MKL-1) | Potency (MKL-2)
